Screening results as filed in PubChem.
In the library only some 12% were active in any assay of this set; here they are far more common.
FMDV inh – foot and mouth disease virus antiviral activity. FMDV antiviral cell-based qHTS. Potency, µM (top dose mostly 57.9 µM), without a hit: at the top dose activity change, negative = inhibition, actives largely listed as inhibitors. actives 1.2% (n = 410,000); calls by dose curve; tested in HEK293T cells; note: read-out not given here; potency is the fitted concentration of half-maximal effect; % is set by controls: 0 for no effect and ±100 for the full control effect; nearly all actives have a fitted effect of over 45% in size
Shiga toxin inh – blocks Shiga toxin action in Vero cells; Vero cells, Shiga toxin protein synthesis inhibition reporter; inhibition, % at 38.7 µM; actives 9.2% (n = 290,000); in the data active = inhibition mostly above about 28%, no sharp cut-off; inactive = mostly below about 43%; note: 0% is about no effect
Sm TGR inh – S. mansoni TGR enzyme inhibition; Q962Y6; purified TGR, DTNB reduction, TNB absorbance 405 nm; Potency, µM (titrated, usually from 114 µM), for the others: at the highest dose activity change, negative = inhibition, actives largely listed as inhibitors; actives 3% (n = 360,000); AID 485364; active = well fitted inhibition curve with a large enough effect; inconclusive = small, poorly fitted or top-dose-only effect; inactive = no such curve, though single readings can be large or run the other way; note: potency is the fitted concentration of half-maximal effect; % is set by controls: 0 for no effect and ±100 for the full control effect; nearly all actives have a fitted effect of over 60% in size
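First, TGR (20 nM dispensed) and NADPH were mixed with compound. Second, a 15 min room-temperature incubation followed. Third, further NADPH and then DTNB were added to start the reaction. Finally, TNB absorbance was monitored kinetically.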
CHX counter – affects cycloheximide protein synthesis inhibition readout, counter-screen; cell reporter, cycloheximide protein synthesis inhibition counterscreen; max response, %; actives 12% (n = 300,000); in the data active = max response mostly above about 13%, no sharp cut-off; inactive = mostly below about 14%; note: read at 38.3 µM for the half of the compounds with a filed dose; 0% is about no effect
Active calls of the source: *; ? = inconclusive; / = not tested or not shown.

SMILES	FMDV inh	Shiga toxin inh	Sm TGR inh	CHX counter
O=C(CC1OCC2CCCN2C1=O)Nc1ccc([N+](=O)[O-])cc1 (stereo not given)	-6%	24	25µM*	5
Cc1cccc(NC(=O)CSc2nc(-c3cccs3)cc(C(F)(F)F)c2C#N)c1C	3%	/	19%	/
Nc1nc(Nc2ccccc2F)sc1C(=O)c1ccccc1	42%	57*	-14%	50*
Cc1ccc(C(=O)Nc2ccccc2C(=O)NCc2ccco2)cc1S(=O)(=O)N1CCCCC1	2%	52*	-25%	31*
Nc1ccc(C(=O)O)cc1[N+](=O)[O-]	-21%	-6	-4%	-2
O=C(NC(=S)Nc1cc([N+](=O)[O-])ccc1O)c1ccc2c(c1)OCO2	17%	83*	-8%	42*
CCOC(=O)c1cc2c(=O)n3ccccc3nc2n(CC2CCCO2)c1=NC(=O)c1ccc(OCC)cc1 (stereo not given)	-23%	/	-15%	/
CCOC(=O)c1c(-c2ccc(C)cc2)csc1NC(=O)c1cc(=O)c2cc(C)cc(C)c2o1	-13%	/	2%	/
CCOC(=O)Cc1nc2ccccc2[nH]1	-3%	17	3%	-1
O=C(Nc1nccs1)c1csc2c1CCCC2	28%	88*	-4%	36*
CC(=O)c1ccc(Sc2ccc(C(C)=O)cc2)cc1	-18%	40*	3%	37*
Oc1ccc(/C=N/Nc2ccnc3cc(Cl)ccc23)c(O)c1	26%	38*	6%	23*
c1ccc(-c2cc(N3CCOCC3)nc3ccccc23)cc1	?	-26	3%	-1
CC(C)CCn1c(SCC(=O)Nc2ccccc2C(F)(F)F)nc2nccnc2c1=O	-21%	-7	22µM*	-5
Cc1onc(-c2ccccc2Cl)c1C(=O)Nc1ccc(Cl)cn1	-8%	12	6%	11*
COc1ccc(C)cc1NC(=O)COC(=O)c1ccc2c(c1)OCO2	-25%	/	5%	/
O=C(CCn1c(=O)c2cccn2c2cccnc21)N1CCN(c2ccccc2F)CC1	6%	/	-9%	/
COc1cccc(C(=O)NCc2nc(-c3ccccc3)no2)c1OC	-10%	/	1%	/
Cc1cc(C(F)F)nn1CC(=O)NC1C(=O)N2C(C(=O)O)=C(CSc3nnnn3C)CSC12 (stereo not given)	22%	16	14µM*	-5
Clc1ccc(-c2ccc(CNCC3CCCO3)o2)cc1 (stereo not given)	28%	96*	-27%	35*
CCn1c(-c2ccccc2F)nc2cc(NC(C)=O)cc(C(=O)NC(c3ccccn3)C(F)(F)F)c21 (stereo not given)	-10%	/	/	/
COc1ccc(-c2nc(-c3cccnc3)no2)cc1OC	43%	47*	13%	39*
O=C(Cc1cccs1)NCCc1ccc(Cl)cc1	8%	-10	-20%	-2
O=C(/C=C/Nc1ccc(Oc2ccccc2Cl)cc1)c1ccco1	13%	117*	/	37*
Cc1ccc(SCC(=O)NCc2ccco2)cc1	28%	40	?	17*
SMILES	FMDV inh	Shiga toxin inh	Sm TGR inh	CHX counter
CCCCc1nn2c(=O)cc(COC(=O)c3ccc(NC(=O)CCc4ccccc4)cc3)nc2s1	2%	/	-7%	/
NCC(O)COCCC12CC3CC(CC(C3)C1)C2 (stereo not given)	-11%	-26	1%	7
CS(=O)(=O)N(Cc1cccc(CN(C(C(=O)O)c2ccccc2)S(C)(=O)=O)c1)C(C(=O)O)c1ccccc1 (stereo not given)	-5%	8	5µM*	4
Cc1cc(C(=O)CSc2ccc(F)cc2)cc(C)c1OC(=S)N(C)C	0.79µM*	146*	0%	58*
O=C(Nc1cc(Cl)ccc1O)c1cc2nc(-c3ccc4c(c3)OCO4)cc(C(F)(F)F)n2n1	-6%	/	0%	/
COc1cc(Cl)cc2c1Sc1ccccc1/C2=C/CCN(C)C	-15%	1	18µM*	-2
CN1CCN(C(=O)c2ccccc2-c2nc(-c3ccccc3)no2)CC1	29%	62	-8%	22*
COc1ccc(NC(=O)CCS(=O)(=O)c2ccccc2)c(OC)c1	24%	36*	-19%	15*
CCN(CC)CCNC(=O)Cn1ncc2c([nH]c3ccccc32)c1=O	28%	/	4%	/
Cc1ccc(C)c(NC(=O)C2CCCN(S(=O)(=O)c3cccc4nsnc34)C2)c1 (stereo not given)	-25%	/	3%	/
Cc1ccc2nc(C)/c(=N\O)c(C)nc2c1	35%	86*	-8%	23*
COc1c(C(=O)Nc2ccc(Cc3ccncc3)cc2)ccc2ccccc12	?	96*	-12%	20*
O=C(Nc1ccc2nc(-c3ccc(Br)o3)[nH]c2c1)c1cccs1	-5%	52*	25µM*	45*
N#Cc1nc(COc2ccc(Cl)cc2)oc1N1CCCCCC1	-14%	14	6%	9
C=CCNC(=O)c1cc(-c2ccc(Br)cc2)on1	57%	89*	-7%	24*
O=C(CCC1CCCN(c2ncccn2)C1)N1CCN(c2ccccn2)CC1 (stereo not given)	-23%	12	11%	-1
O=C(c1ccco1)N(Cc1ccc(Cl)cc1)Cc1ccco1	1%	14	-3%	-3
CCc1nc(OCCN(CC)CC)c2oc3ccccc3c2n1	0%	27	6%	27*
CCc1ccc(NC(=O)CSc2nc3ccccc3nc2N2CCCCC2)cc1	20%	14	14%	22*
Cc1ccc(OCCCCn2c(-c3ccc(Cl)cc3)nc3ccccc3c2=O)cc1	-17%	/	1%	/
